# Measurements taken from paper PMC5540273 (PLoS ONE, 2017).
# Key:
# [1] = tested on: JAK2(JH1domain-catalytic)
# [2] = tested on: INSR
# [3] = tested on: T1, JNK2
# T1 construct: gene MAPK9
# [4] = tested on: T2, JNK3
# T2 construct: gene MAPK10
# [5] = tested on: T3, JNK1
# T3 construct: gene MAPK8
# [6] = tested on: JAK1(JH2domain-pseudokinase)
# [7] = tested on: JAK3(JH1domain-catalytic)
# [8] = tested on: IRAK4
# [9] = tested on: KIT-autoinhibited
# [10] = tested on: LATS2
# [11] = tested on: LRRK2
# [12] = tested on: T4, LKB1
# T4 construct: gene STK11
# [13] = tested on: T5, LOK
# T5 construct: gene STK10
# [14] = tested on: LYN
# [15] = tested on: MAK
# [16] = tested on: MAP4K2
# [17] = tested on: MAPKAPK2
# [18] = tested on: MAST1
# [19] = tested on: T6, MEK1
# T6 construct: gene MAP2K1
# 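Further: kd values determined as follow-up on hits from a single-replicate KINOMEscan panel screen.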
structure (smiles),measurement,setting,value
O=c1cc(N2CCOCC2)nc2n(Cc3ccc(F)c(Cl)c3)ccn12 [GSK2297099],Kd,[1],> 10000 nM
Nc1nc(-c2ccccc2F)c(-c2ccnc3ccccc23)s1 [GW560459],Kd,[2],> 10 µM
same,Kd,[3],1200 nM
same,Kd,[4],610 nM
CCC(=O)c1c(-c2ccccc2)c2cc(Cl)ccc2c(=O)n1Cc1ccc(C(=O)O)cc1,Kd,[5],66 nM
same,Kd,[3],77 nM
same,Kd,[4],12 nM
Cc1cc(Nc2nc(-c3cccc(C)n3)nc3ccccc23)ccn1 [GW872411],Kd,[6],410 nM
O=C(NCCNc1ccnc(Nc2ccc(F)cc2)n1)Nc1ccc2c(c1)OCO2 [GSK1379882],Kd,[1],2000 nM
Cc1nc(N(C)[C@H]2CN(C(=O)CC#N)CC[C@H]2C)c2cc[nH]c2n1,Kd,[7],140 nM
CCC(=O)c1c(-c2ccccc2)c2cc(Cl)ccc2c(=O)n1Cc1cc(S(C)(=O)=O)n(CCC(C)(C)O)n1,Kd,[5],19 nM
same,Kd,[3],15 nM
same,Kd,[4],4.6 nM
Fc1cccc(CSc2nnc(-c3ccc4c(c3)CCO4)o2)c1,Kd,[8],> 10 µM
COc1ccc(Nc2nccc(N3CCC(NS(=O)(=O)c4ccc(NC(C)=O)cc4)C3)n2)cc1 (stereo not shown) [GSK1379729],Kd,[1],38 nM
COC(=O)c1c(-c2ccccc2)c2cc(Br)ccc2c(=O)n1Cc1ccc(S(C)(=O)=O)cc1,Kd,[5],480 nM
same,Kd,[3],350 nM
same,Kd,[4],73 nM
COc1cc(Nc2nccc(N3CCC(NC(=O)C4COc5ccccc5O4)C3)n2)cc(OC)c1OC (stereo not shown) [GSK1379761],Kd,[1],47 nM
CCC(=O)c1c(-c2ccccc2)c2cc(Cl)ccc2c(=O)n1Cc1cc(C(=O)NC2CC2)n(C)n1,Kd,[5],20 nM
same,Kd,[3],10 nM
same,Kd,[4],3.8 nM
CCn1c(-c2ccoc2)nc2cnccc21 [SB-733887],Kd,[2],> 10 µM
CCC(=O)c1c(-c2ccccc2)c2cc(Cl)ccc2c(=O)n1Cc1cc(S(C)(=O)=O)n(CC(N)=O)n1,Kd,[5],160 nM
same,Kd,[3],120 nM
same,Kd,[4],60 nM
COC(=O)c1c(-c2ccccc2)c2cc(Br)ccc2c(=O)n1Cc1ccc(NC(=O)CCC(=O)O)cc1,Kd,[5],58 nM
same,Kd,[3],66 nM
same,Kd,[4],13 nM
COc1cccc(C2=C(Nc3cccc(C(=O)O)c3)C(=O)NC2=O)c1 [SB-390770],Kd,[7],480 nM
COc1cc(Nc2nccc(N3CCC(NC(=O)C(C)c4ccc(Cl)cc4)C3)n2)cc(OC)c1OC (stereo not shown) [GSK1379757],Kd,[1],140 nM
Nc1nc(N)c2nc(-c3ccccc3)[nH]c2n1 [SKF-12778],Kd,[6],150 nM
CCC(=O)c1c(-c2ccccc2)c2cc(Cl)ccc2c(=O)n1Cc1cc(S(C)(=O)=O)n(CC(F)F)n1,Kd,[5],37 nM
same,Kd,[3],33 nM
same,Kd,[4],9.2 nM
COc1cc(Nc2ccnc3ccc(C(F)(F)F)cc23)cc(OC)c1OC [GW577382],Kd,[7],> 10000 nM
CCc1nc(-c2cccc(C)c2)c(-c2ccncc2)s1,Kd,[4],81 nM
CN(C)c1cc(-c2ccc3c(N)n[nH]c3c2)nc(N)n1 [GSK2219329],Kd,[9],> 10 µM
CCn1c(-c2nonc2N)nc2ccccc21 [SB-693162/GW549034],Kd,[10],1800 nM
same,Kd,[11],> 10 µM
Nc1ncnc2c1ncn2-c1cccc2ccccc12 [SKF-97184],Kd,[12],> 10 µM
COc1cc2ncn(-c3cc(OCc4ccncc4Br)c(C(N)=O)s3)c2cc1OC [GW854278],Kd,[13],500 nM
Cc1nnc(-c2ccc(C)c(-c3ccc(C(=O)O)cc3)c2)o1 [GW608005],Kd,[13],> 10000 nM
Cc1ccccc1COc1cc(-n2cnc3cc(Cl)ccc32)sc1C(N)=O [GW813349],Kd,[11],> 10 µM
Nc1n[nH]c2nnc(-c3ccccc3)c(-c3ccccc3)c12 [GW554060],Kd,[14],> 10 µM
CCS(=O)(=O)c1ccc(OC)c(Nc2ncc(-c3ccc(F)cc3)o2)c1.Cl [GW591947],Kd,[15],> 10 µM
Cc1nnc(-c2ccc3ncn(-c4ccc(S(C)=O)cc4)c3c2)o1 (stereo not shown),Kd,[16],> 10 µM
CN1C(=O)C(Nc2cc(Cl)c(O)c(Cl)c2)=C(c2ccc(Cl)cc2)C1=O [SB-404321],Kd,[17],> 10 µM
CN1C(=O)C(Nc2ccccc2)=C(c2ccccc2)C1=O [SB-300079],Kd,[18],> 10 µM
Cc1cccc(-c2nc(Nc3ccc4c(cnn4C)c3)c3ccccc3n2)n1 [GW876731],Kd,[18],> 10 µM
Cn1c(=O)c(F)c(Nc2ccc(I)cc2F)c2c(=O)n(OC[C@H](O)CO)cnc21,Kd,[19],34 nM
COc1cc2nccc(Nc3cccc(Oc4ccccc4)c3)c2cc1OC.Cl [GW284543],Kd,[19],100 nM
